Results: PubChem BioAssay AID720519 (National Center for Advancing Translational Sciences (NCATS), 2013)
Records with an inconclusive call do not appear. Where a call stands in place of a potency, no number is given. Activity calls are given as the source filed them. The call rests on the fitted dose curve; in most records, active means well fitted activation curve with a large enough effect; inconclusive means small, poorly fitted or top-dose-only effect; inactive means flat fitted curve, though single readings scatter. Square brackets hold non-standard residues; d marks the D form. Peptide text beside a SMILES is read from it. ξ: configuration not given here. ξLac(3-iPr) = CC(C)CC(O)C(=O)O; NMeV = CN[CH](C(=O)O)C(C)C; NMeA = CN[CH](C)C(=O)O; βAla = NCCC(=O)O

assay: qHTS for Inhibitors of Cell Surface uPA Generation: Confirmatory Assay for Cherry-picked Compounds; settings: cell surface uPA activity generation, qHTS confirmation; series mostly up to 115 µM
Excerpt: The overall objective of this project is to perform a quantitative high throughput screen (qHTS) to identify novel compounds that inhibit the generation of cell surface urokinase activity. The urokinase plasminogen activator (uPA) is one of the two primary endogenous systems that mediate plasminogen activation into plasmin. Members of this system, including uPA and its receptor (uPAR), are overexpressed in several malignant tumors. This system plays a major role in adhesion, migration, invasion and metastasis of cancer cells. Small molecule inhibitors of the uPA system will serve as probes to understand the molecular mechanisms of the uPA cascade and better understanding the micro-environmental circumstances that facilitate the activation of plasminogen by uPA, and finally may provide novel candidate agents for anticancer drug therapy.
[…] […] Upon inhibition of the uPA activation cascade, the subsequent cell surface uPA activity-dependent translocation of LF into the cytoplasm is inhibited. ATP-Lite is used to measure intracellular ATP concentrations (measure cell viability) which remain increased if LF entry into the cytoplasm is inhibited. This validation assay was performed using a small set of cherry picked compounds. Activation of cell viability (increase in luminescence signal) due to inhibition of the cell surface uPA generation is the desired outcome of this assay.
NIH Chemical Genomics Center [NCGC]
NIH Molecular Libraries Probe Centers Network [MLPCN]
Assay Submitter (PI): Thomas Bugge, National Institute of Dental and Craniofacial Research, NIH
Cultured RAW 264.7 were dispensed into 1536-well clear bottom, white walled tissue culture plates at a density of 4000 cells/well and were incubated overnight (12-16 h) at 37 C in a 5% CO2 incubator. Serially diluted compounds (1:5 dilution) in 23 nl DMSO were added to cells (0.0024 uM to 3.83 uM final concentration). […] Compound and reagent-treated plates were incubated for 24 h at 37 C in a 5% CO2 incubator. Three microliter of PerkinElmer ATPlite was then added to each well and luminescence was detected using the PerkinElmer ViewLux plate reader for a 5 sec exposure.
Potency means the concentration at half of the fitted maximal effect.

SMILES	Potency
Cc1ccccc1O	inactive
CCOc1ccc(CN2CCN(C(=O)Cc3ccccc3)CC2)cc1	inactive
COCC(=O)N1Cc2ccccc2-n2nncc2C1	inactive
CCOC(=O)c1ccc(N=Cc2c(O)n(-c3ccc(OC)cc3)c(=S)[nH]c2=O)cc1	inactive
FC(F)(F)Oc1ccc(NC2=NCCCS2)cc1	inactive
COc1ccc(-c2nn(CCC#N)cc2C(=O)Nc2cccc([N+](=O)[O-])c2)cc1OC	inactive
O=c1[nH]c(=O)n(CCc2ccccc2)c(O)c1C=NC1CC1	inactive
COc1ccc(-c2nn(CCC#N)cc2C(=O)Nc2ccccc2)cc1OC	inactive
CCC(C)C1NC(=O)C2CCCN2C(=O)C(CC(C)C)OC(=O)CCNC(=O)C(C)N(C)C(=O)C(C(C)C)N(C)C1=O (stereo unspecified) (cyclo([ξLac(3-iPr)]PI[NMeV][NMeA][βAla]); configuration not given here)	3.69 µM (active)
O=c1[nH]c(=O)n(-c2ccc(Cl)cc2)c(O)c1C=Nc1ccc(S(=O)(=O)Nc2nccs2)cc1	inactive
COC(=O)C1=C(c2cccc(OC)c2OC)C[C@@H]2CC[C@H]1N2C(=O)NC1CC1	inactive
Cc1ncc(CN2CCCC(C(=O)c3cccc(OC(C)C)c3)C2)s1 (stereo unspecified)	inactive
COc1ccccc1NC(=O)N1C[C@@H]2C[C@@H](C1)c1cccc(=O)n1C2	inactive
O=C(c1ccc(F)c([N+](=O)[O-])c1)N1CC2CC(C1)c1cccc(=O)n1C2 (stereo unspecified)	inactive
CCCCCn1c(=O)c(C(=O)Nc2ccccn2)c(O)c2ccccc21	inactive
O=P1(NCCCl)OCCCN1CCCl (stereo unspecified)	inactive
COc1ccccc1N1CCN(Cc2ccc(SC)cc2)CC1	inactive
Cc1cc(C(=O)NP(=O)(N2CCOCC2)N2CCOCC2)c(C)n1C1CC1	inactive
Cc1ccc(-n2c(O)c(C=NCCN3CCNCC3)c(=O)[nH]c2=S)cc1	inactive
C[N+](C)(C)CCOC(=O)CBr	inactive
c1cncc(C2CCCCN2)c1 (stereo unspecified)	inactive
